Here are results for 38 molecules from PubChem BioAssay (NCATS).

Records with an inconclusive call do not appear. Where a call stands in place of a potency, no number is given. Activity calls are given as the source filed them. Calls follow the shape of the dose curve; as a rule, active = well fitted inhibition curve with a large enough effect; inconclusive = small, poorly fitted or top-dose-only effect; inactive = flat fitted curve, though single readings scatter.
Potency is read from the fitted curve at half-maximal effect.

Chain of Voltage-gated inwardly rectifying potassium channel KCNH2 (Homo sapiens) (Q12809 whole entry, looked up): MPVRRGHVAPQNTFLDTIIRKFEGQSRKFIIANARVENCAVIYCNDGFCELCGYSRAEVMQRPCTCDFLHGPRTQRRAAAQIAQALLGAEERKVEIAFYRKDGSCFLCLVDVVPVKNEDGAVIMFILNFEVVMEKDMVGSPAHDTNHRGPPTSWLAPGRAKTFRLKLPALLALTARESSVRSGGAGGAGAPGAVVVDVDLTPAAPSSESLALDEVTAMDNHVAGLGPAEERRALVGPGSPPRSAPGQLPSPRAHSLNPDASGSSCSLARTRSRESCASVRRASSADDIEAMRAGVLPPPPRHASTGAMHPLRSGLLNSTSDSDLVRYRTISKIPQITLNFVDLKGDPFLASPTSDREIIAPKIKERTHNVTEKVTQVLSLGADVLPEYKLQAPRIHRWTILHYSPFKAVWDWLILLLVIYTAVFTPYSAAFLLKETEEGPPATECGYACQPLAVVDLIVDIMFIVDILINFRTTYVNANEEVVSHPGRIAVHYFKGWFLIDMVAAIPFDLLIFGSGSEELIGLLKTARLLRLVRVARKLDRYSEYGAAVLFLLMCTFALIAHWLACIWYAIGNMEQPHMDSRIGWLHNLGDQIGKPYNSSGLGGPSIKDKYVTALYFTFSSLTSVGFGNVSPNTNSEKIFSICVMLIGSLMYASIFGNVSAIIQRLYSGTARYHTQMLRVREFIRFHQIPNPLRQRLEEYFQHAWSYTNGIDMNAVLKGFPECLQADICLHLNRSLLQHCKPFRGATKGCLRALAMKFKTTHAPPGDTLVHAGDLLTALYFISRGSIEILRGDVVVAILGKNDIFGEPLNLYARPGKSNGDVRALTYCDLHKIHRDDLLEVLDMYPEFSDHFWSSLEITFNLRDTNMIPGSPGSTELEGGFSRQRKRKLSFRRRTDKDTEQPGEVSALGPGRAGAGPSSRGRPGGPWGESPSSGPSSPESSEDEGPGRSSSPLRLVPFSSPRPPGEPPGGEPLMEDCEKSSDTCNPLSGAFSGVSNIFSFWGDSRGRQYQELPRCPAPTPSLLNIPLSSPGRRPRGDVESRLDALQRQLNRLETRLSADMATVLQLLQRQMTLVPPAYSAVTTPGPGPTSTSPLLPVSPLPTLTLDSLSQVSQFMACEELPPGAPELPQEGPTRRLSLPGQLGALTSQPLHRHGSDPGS

In the test the target is Voltage-gated inwardly rectifying potassium channel KCNH2 (Homo sapiens) (UniProt Q12809). Put plainly: qHTS Assay for Small Molecule Inhibitors of the Human hERG Channel Activity (AID 588834).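 Also: lower thallium flux fluorescence means stronger hERG block; nearly all actives have a fitted effect of over 50% in size.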 The settings on record: U2OS BacMam hERG, FluxOR thallium flux fluorescence; series mostly up to 46.1 µM. A digest of the protocol:
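hERG block measured as reduced thallium-dye (FluxOR) fluorescence after stimulation buffer addition, read over 2 min. Cells were hERG-BacMam-transduced U2OS exposed to compound ~10 min […]; concentration-response fitted with Hill equation for AC50.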
In general terms: qHTS replaces the single test concentration by a dilution series.
Turning to `OCC1O[C@H](O)C(Cl)C(O)C1O` (stereo partly drawn), the Potency result is “inactive”. Next, `CN(C)CCn1nnnc1SCC1=C(C(=O)O)N2C(=O)[C@@H](NC(=O)Cc3csc(N)n3)[C@H]2SC1`: “inactive”; `CC(C)Cc1ccc([C@H](C)C(=O)O)cc1`: “inactive”; `O=C1NC(O)=NC1(c1ccccc1)c1ccccc1`: “inactive”. Next, `CN1CCc2cc(NC(=O)Nc3cccnc3)ccc21`: “inactive”; `Brc1c(Br)c(Br)c2n[nH]nc2c1Br`: “inactive”. Next, `COc1cccc2c1C(=O)c1c(O)c3c(c(O)c1C2=O)C[C@@](O)(C(=O)CO)C[C@@H]3O[C@H]1C[C@H](N)[C@H](O[C@@H]2CCCCO2)[C@H](C)O1`: “inactive”. Consider `O=c1[nH]c2cc([N+](=O)[O-])c([N+](=O)[O-])cc2[nH]c1=O`, for which the Potency result is “inactive”. Turning to `CCCCCCCCCCCCCCCCCC(=O)NCC(COP(=O)([O-])OCC[N+](C)(C)C)OCC` (stereo not drawn), the Potency result is “inactive”. In the case of `Cn1cc(C2=C(c3ccc(Cl)cc3Cl)C(=O)NC2=O)c2ccccc21`, the Potency was 2.51 µM (active).

Turning to `C#CCN1C(C)=C(C(=O)OC)C(c2cccc([N+](=O)[O-])c2)C(C(=O)OCC)=C1C` (stereo not drawn), the Potency result was “inactive”. As to `Nc1ccn([C@@H]2O[C@H](CO)[C@@H](O)[C@@H]2O)c(=O)n1`, the Potency result was “inactive”. Next, `O=c1[nH]c2cc(C(F)(F)F)ccc2n1-c1cc(C(F)(F)F)ccc1O`: “inactive”. As to `NO`, the Potency entry was “inactive”. To `O=C(c1cc(O)c(O)c([N+](=O)[O-])c1)c1ccccc1F` belongs “inactive”; to `CO[C@H]1C[C@@H]2CC[C@@H](C)[C@@](O)(O2)C(=O)C(=O)N2CCCC[C@H]2C(=O)O[C@H]([C@H](C)C[C@@H]2CC[C@@H](O)[C@H](OC)C2)CC(=O)[C@H](C)C=C(C)[C@@H](O)[C@@H](OC)C(=O)[C@H](C)C[C@H](C)/C=C/C=CC=C1C`, “inactive”. To `NCCSSCCN` belongs “inactive”.

Regarding `CN1CC(=O)N/C1=N/C(=O)Nc1cccc(Cl)c1`, the Potency entry was “inactive”. For `CN(C)c1nc2c(Br)c(Br)c(Br)c(Br)c2[nH]1`, the Potency result was “inactive”. To `COc1cc(NC(C)CCCN)c2ncccc2c1` (stereo not drawn) belongs “inactive”; to `Cc1c(C(=O)O)c(O)cc2c1C(=O)c1c(O)c([C@@H]3O[C@H](CO)[C@@H](O)[C@H](O)[C@H]3O)c(O)c(O)c1C2=O`, “inactive”; to `CC12C(=O)OC(=O)C1(C)C1CCC2O1` (stereo not drawn), “inactive”.

For `CC[C@@H](C)[C@H]1O[C@]2(CC[C@@H]1C)C[C@@H]1C[C@@H](C/C=C(\C)[C@@H](O[C@H]3C[C@H](OC)[C@@H](O[C@H]4C[C@H](OC)[C@@H](O)[C@H](C)O4)[C@H](C)O3)[C@@H](C)/C=C/C=C3\CO[C@@H]4[C@H](O)C(C)=C[C@@H](C(=O)O1)[C@]34O)O2`, the Potency result is “inactive”. Regarding `CCN1/C(=C/C(C)=O)Sc2ccc(OC)cc21`, the Potency result was “inactive”. Next, `N[C@@H](CC(=O)O)C(=O)O`: “inactive”. For the molecule `CC(=O)O[C@H]1C[C@@]2(C)[C@@H](C[C@@H](O)[C@H]3[C@@]4(C)CC[C@@H](O)[C@@H](C)[C@@H]4CC[C@@]32C)/C1=C(\CCC=C(C)C)C(=O)O`, the Potency result was “inactive”.

As to `COC1=C(OC)C(=O)c2ccccc2C1=O`, the Potency entry is “inactive”. To `C[N+](C)(C)CCOP(=O)(O)OP(=O)([O-])OC[C@H]1O[C@@H](n2ccc(N)nc2=O)[C@H](O)[C@@H]1O` belongs “inactive”. To `O=C(O)c1cc([N+](=O)[O-])ccc1NCCCc1ccccc1` belongs “inactive”. To `NC(N)=NC(=O)c1nc(Cl)c(N2CCCCCC2)nc1N` belongs 8.91 µM (active). Consider `CN(C)[C@@H]1C(=O)C(C(=O)NCN2CCCC2)=C(O)[C@@]2(O)C(=O)C3=C(O)c4c(O)cccc4[C@@](C)(O)C3C[C@@H]12` (stereo partly drawn), for which the Potency result is “inactive”. To `O=C(/C=C/c1ccc(O)c(O)c1)OCCc1ccccc1` belongs “inactive”.

Take `CN[C@H](CC(C)C)C(=O)N[C@H]1C(=O)N[C@@H](CC(N)=O)C(=O)N[C@H]2C(=O)N[C@H]3C(=O)N[C@H](C(=O)N[C@H](C(=O)O)c4cc(O)cc(O)c4-c4cc3ccc4O)[C@H](O)c3ccc(c(Cl)c3)Oc3cc2cc(c3O[C@@H]2O[C@H](CO)[C@@H](O)[C@H](O)[C@H]2O[C@H]2C[C@](C)(N)[C@H](O)[C@H](C)O2)Oc2ccc(cc2Cl)[C@H]1O`: the Potency entry was “inactive”. Next, `O=C(O)CC1CCCc2ccccc2C1O` (stereo not drawn): “inactive”; `CC1(C)[C@@H](O[C@H]2O[C@H](C(=O)O)[C@@H](O)[C@H](O)[C@H]2O[C@@H]2O[C@H](C(=O)O)[C@@H](O)[C@H](O)[C@H]2O)CC[C@]2(C)[C@H]3C(=O)C=C4[C@@H]5C[C@@](C)(C(=O)O)CC[C@]5(C)CC[C@@]4(C)[C@]3(C)CC[C@@H]12`: “inactive”; `Cc1ccc(C(=O)O[C@H](C(=O)O)[C@@H](OC(=O)c2ccc(C)cc2)C(=O)O)cc1` (tested in a mixture with another compound): “inactive”. For the molecule `CC1CN(S(=O)(=O)c2cccc3cnccc23)CCN1` (stereo not drawn), the Potency entry was “inactive”. To `O=C(/C=C/c1ccc(O)cc1)c1ccc(O)cc1O` belongs 3.98 µM (active).
